Measurements published in PubChem BioAssay AID1851 (National Center for Advancing Translational Sciences (NCATS), 2009).
The whole screen tested about 16,000 compounds, of which about 2,600 (16%) were called active. Inconclusive results (about 20%) are left out. Calls come from the whole dose curve; as a rule, active = well fitted curve in the direction sought with a large enough effect; inconclusive = small, poorly fitted or top-dose-only effect, or effect the other way; inactive = no such curve, though single readings can be large or run the other way. A selection follows.

target: Cytochrome P450 2D6 (Homo sapiens) (UniProt P10635); assay: Cytochrome panel assay with activity outcomes; settings: recombinant CYP, pro-luciferin dealkylation, luminescence, p450-cyp2d6; series mostly up to 57.1 µM; activity, negative = inhibition: at the top concentration
Sequence (P10635 whole entry, looked up): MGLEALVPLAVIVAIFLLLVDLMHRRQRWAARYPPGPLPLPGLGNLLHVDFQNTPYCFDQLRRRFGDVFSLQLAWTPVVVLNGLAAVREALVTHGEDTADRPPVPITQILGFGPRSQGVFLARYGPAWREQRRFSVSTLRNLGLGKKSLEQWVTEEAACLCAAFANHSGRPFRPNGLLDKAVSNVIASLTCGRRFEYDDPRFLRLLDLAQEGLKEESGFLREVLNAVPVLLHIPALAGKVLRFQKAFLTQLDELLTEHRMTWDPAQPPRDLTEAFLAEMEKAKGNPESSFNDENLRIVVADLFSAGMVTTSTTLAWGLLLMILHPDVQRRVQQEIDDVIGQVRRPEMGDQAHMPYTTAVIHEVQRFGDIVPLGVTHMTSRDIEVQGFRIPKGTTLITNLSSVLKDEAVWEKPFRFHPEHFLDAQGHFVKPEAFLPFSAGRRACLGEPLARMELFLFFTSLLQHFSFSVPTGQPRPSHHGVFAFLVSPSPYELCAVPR
% is set by controls: 0 for no effect and ±100 for the full control effect.

SMILES | activity, negative = inhibition | AC50
Cc1cc(C)n(-c2ccc(C(=O)Nc3cc(C(F)(F)F)ccc3N3CCOCC3)cc2)n1 | -3.17% (inactive) | 
CCCCSc1nc(C)cc(NC(=S)Nc2ccc(OC)cc2)n1 | -0.097% (inactive) | 
O=S(=O)(O)c1ccc(N=Nc2ccc3c(S(=O)(=O)O)cccc3c2O)c2ccccc12 | -18.7% [at 11.4 µM] (inactive) | 
COc1ccc(-c2nc3c([nH]2)c(=O)n(C)c(=O)n3C)c(OC)c1 | 1.6% (inactive) | 
Cn1ncc2c(NCCc3ccccc3)nc(Cl)nc21 |  | 0.126 µM (active)
CC(C)=CCC/C(C)=C/CO/N=C1/C[C@@H](O)[C@@H](O)[C@@H]2[C@H]3C(=O)N(c4ccc(F)cc4F)C(=O)[C@@H]3CC[C@@H]12 | 8.95% [at 11.4 µM] (inactive) | 
CSc1nc(N)nc(-c2cccs2)c1C#N | -25.1% (inactive) | 
CCN1CCN(C(=S)c2ccc(Br)cc2)CC1 |  | 1 µM (active)
O=S(=O)(c1ccc(F)cc1)N1CC2CCCN2c2ccc(C(F)(F)F)cc21 (stereo not drawn) | -9.59% (inactive) | 
CCCNC(=O)OC[C@@H]1O[C@H](CCO/N=C\[C@@H](C)[C@H](OCc2ccccc2)C(C)C)C=C[C@@H]1Oc1ccc(OC)cc1 | -8.99% [at 11.4 µM] (inactive) | 
CNC(=O)NC(=O)CSc1nnc(-c2ccco2)n1Cc1ccccc1 | -9.65% (inactive) | 
O=C(Nc1ccccc1)N1CC2(CCN(C(=O)c3cc(C(F)(F)F)cc(C(F)(F)F)c3)CC2)C1 | -2.55% (inactive) | 
CCn1ccc(C(=O)NC2=C(C#N)CCC2)n1 | 4.95% (inactive) | 
Cc1cccc(C)c1NC(=O)C(c1ccc(Cl)cc1Cl)N1CCCCC1 (stereo not drawn) |  | 10 µM (active)
COc1cc(N=c2ssnc2Cl)cc(OC)c1OC |  | 3.16 µM (active)
CCOC(=O)c1c(N2C(=O)Nc3cc(Cl)c(Cl)cc3N2O)sc2c1CCCCC2 | -5.85% (inactive) | 
C[N+]1(C)CCO[C@](O)(c2ccccc2)C1 | 0.284% [at 11.4 µM] (inactive) | 
C=C[C@]1(C)C[C@H](OC(=O)CO)[C@]2(C)C3C(=O)CC[C@]3(CC[C@H]2C)[C@H](C)[C@H]1O (stereo partly drawn) | -10.6% [at 11.4 µM] (inactive) | 
Cc1cc2c(nc1C)CCCN2C[C@@H](O)CN1CCN(C)CC1 | -5.57% [at 11.4 µM] (inactive) | 
CC(C)NC1(C(N)=O)CCN(Cc2ccccc2)CC1 |  | 0.631 µM (active)
c1ccc(-c2nc(NCCCn3ccnc3)c3oc4ccccc4c3n2)cc1 |  | 2 µM (active)
O=C(CCn1nc(-c2ccc(Cl)cc2)ccc1=O)N1CCOCC1 | -10.2% (inactive) | 
C[C@@H]1/C=C\CC(=O)OC[C@H](C)C(=O)N2CCC[C@@H]2C(=O)OC1 | 7.63% [at 11.4 µM] (inactive) | 
COCCN1CN=C(Nc2nc3ccccc3o2)NC1 | 12% (inactive) | 
CCOC(=O)c1[nH]c(C)c(/C(O)=C2\C(=O)C(=O)N(CCN3CCOCC3)C2c2cccs2)c1C (stereo not drawn) | -7.66% (inactive) | 
O=C(NC1CCCCC1)c1sc(=S)n2c1[nH]c(=O)c1ccccc12 | -18.8% (inactive) | 

SMILES | activity, negative = inhibition | AC50
Cc1ccc(NC2=NC(c3ccccc3)n3c(nc(C)cc3=O)N2)c(C)c1 (stereo not drawn) | -17.2% (inactive) | 
CCCC[C@@H]1C[C@H]1C(NC(=O)c1cccnc1)c1ccc(-c2ccccc2)cc1 (stereo partly drawn) | -5.63% (inactive) | 
COc1ccc(C2C(C#N)=C(N)N(Nc3ccccc3)C3=C2C(=O)CC(C)(C)C3)cc1C (stereo not drawn) | -20% (inactive) | 
COC(=O)c1cc(-c2ccccc2)sc1NC(=O)CN1C(=O)c2ccccc2C1=O | -10.5% (inactive) | 
Clc1ccc2c(c1)C=Nc1c(NCc3ccccc3)ncnc1O2 | -0.537% (inactive) | 
CCOC(=O)c1cnc2c(cnn2C)c1NCCCN(C)C | -15.8% (inactive) | 
CCOC(=O)N1CCN(C(=O)CCn2nc(-c3ccccc3)ccc2=O)CC1 | -0.57% (inactive) | 
O=C(N/N=C/c1ccc2cccc(OCc3ccccc3)c2n1)c1ccc(Br)cc1 | -17% (inactive) | 
O=C(CSc1nc2ccccc2o1)Nc1nc2ccccc2s1 |  | inactive
C=CCC(C)(NCc1ccccc1)c1ccco1 (stereo not drawn) |  | 3.98 µM (active)
COc1ccccc1-c1cncnc1NCc1cccc(C)c1 |  | 20 µM (active)
O=C(NNC(=O)C1CCCCC1)c1cnccn1 | -1.43% (inactive) | 
CN(C)S(=O)(=O)Nc1ccccn1 | -5.07% [at 11.4 µM] (inactive) | 
Cc1cc(C)n(-c2nc(NC(C)(C)C)nc(NC(C)(C)C)n2)n1 | 18.4% (inactive) | 
O=C(NCCO[N+](=O)[O-])c1cccnc1 | -17.2% (inactive) | 
Cc1cccc(NC2(C(F)(F)F)N=C(c3ccccc3)NC2=O)n1 (stereo not drawn) | 19.5% (inactive) | 
O=c1onc(-c2cccs2)n1Cc1ccccc1 |  | 11.2 µM (active)
O=C(c1cccc(F)c1)N1CCC[C@@]2(CCN(c3cccc(-c4ccccc4)c3)C2)C1 | -12.7% (inactive) | 
COc1ccccc1CN1CC2(CCN(C(=O)c3ccncc3)CC2)C1 |  | 0.794 µM (active)
COc1ccccc1NC(=O)CSc1nc2ccccc2cc1Cc1ccccc1 | -3.55% (inactive) | 
CN(C)CCNc1ncnc2c1sc1nc(N3CCOCC3)c3c(c12)CC(C)(C)SC3 | -6.95% (inactive) | 
O=C(CN(c1ccccc1)S(=O)(=O)c1ccccc1)NCCSCc1ccco1 |  | 15.8 µM (active)
COCCNC(=O)CSc1ncnc2sccc12 | 13.7% (inactive) | 
CCCN(C(=S)Nc1ccccc1)C1CCS(=O)(=O)C1 (stereo not drawn) | -4.85% (inactive) | 
COC(=O)C1=C(C)NC(C)=C([N+](=O)[O-])[C@@H]1c1ccccc1C(F)(F)F |  | 6.31 µM (active)
O=[N+]([O-])c1ccc(CSc2ncnc3c2ncn3[C@@H]2O[C@@H](CO)[C@@H](O)[C@H]2O)cc1 | 2.45% (inactive) | 

SMILES | activity, negative = inhibition | AC50
CCNc1ncc2nc(CCc3ccccc3)c(=O)n(Cc3ccc(F)cc3)c2n1 | 2.94% (inactive) | 
COC(=O)/C=C\c1cc(O)ccc1O | -4.4% (inactive) | 
COc1ccc(COC(=O)N/N=C2/C[C@@H](O)[C@@H](O)[C@@H]3[C@H]4C(=O)N(c5ccc(F)cc5F)C(=O)[C@@H]4CC[C@H]23)cc1 | -14.9% [at 11.4 µM] (inactive) | 
Nc1c(OCC(=O)O)ccc2cc(S(=O)(=O)O)ccc12 | -4.66% [at 11.4 µM] (inactive) | 
CN(C)/C=C/C(=O)c1ccc(F)cc1 | -12.3% (inactive) | 
COc1ccc(N2CCN(C(=S)Nc3cccc(C)c3)CC2)cc1 | 7.47% (inactive) | 
CC1(C)CCCN(C(=O)N2c3ccccc3Sc3ccccc32)C1 | 3.85% (inactive) | 
O=C(Nc1cnn(Cc2ccc(Cl)cc2Cl)c1)c1cc(-c2cccs2)on1 |  | inactive
Cn1c(=O)n2n(c1=O)[C@H]1[C@H](O)[C@H]3O[C@@H]3/C(=N/OC[C@@H](O)COCc3ccco3)[C@@H]1CC2 | 15.6% [at 11.4 µM] (inactive) | 
O=C(Nc1c[nH]c(=O)[nH]c1=O)Oc1ccccc1 | -9.58% [at 11.4 µM] (inactive) | 
CC1CCC(NC(=O)CC(C)(C)Cc2nc3ccccc3c(=O)[nH]2)CC1 (stereo not drawn) | -11.4% (inactive) | 
CC(C)C1NC(=S)N(Cc2ccccc2)C1=O (stereo not drawn) | 10% (inactive) | 
CC(C)Cc1ccc([C@H](C)C(=O)O)cc1 |  | inactive
CCOC(=O)/C(=C/Nc1ccccc1)[N+](=O)[O-] | -8.55% (inactive) | 
C[C@@H](N)C(=O)O | 11.9% (inactive) | 
CN1CCc2c(c3c(n2C)CCN(C)[C@H]3c2ccccc2F)[C@@H]1c1ccccc1F | 5.51% (inactive) | 
COc1ccc(OC)c(NC(=O)[C@H]2CC=CC[C@H]2C(=O)O)c1 | 14.4% (inactive) | 
CC(=O)NCCNc1ncncc1-c1ccc(N(C)C)cc1 | -9.12% (inactive) | 
CCCSc1cc(N2CCCC2)nc(-c2ccccc2)n1 | -6.04% (inactive) | 
CC(=O)c1ccc(NC(=O)C2CC(c3ccc(F)cc3)=NO2)cc1 (stereo not drawn) |  | inactive
C/C(Cl)=C/CSc1nnc2n(N)c(=O)c3ccccc3n12 | -14.6% (inactive) | 
COc1cc(C(=O)NC(=S)Nc2ccc(Cl)c(C(=O)O)c2)cc(OC)c1OC | 1.96% (inactive) | 
O=C(Cn1cnc2c(oc3ccccc32)c1=O)NCc1ccco1 | 5.8% (inactive) | 
CN(C)CC(O)COc1cccc(OCC(O)CN(C)C)c1 (stereo not drawn) | -5.6% (inactive) | 
O=C(CSc1nnc2sc3ccccc3n12)NCc1ccco1 | -17.7% (inactive) | 
O=C(O)CSCCc1ccccc1 | -0.751% [at 11.4 µM] (inactive) | 

SMILES | activity, negative = inhibition | AC50
Cc1cnc(CNc2ncnc3ccc(-c4ccc5c(c4)OCO5)cc23)cn1 |  | 12.6 µM (active)
O=[N+]([O-])c1cc(Cl)cc2c1nc(NCCO)c1ccccc12 | -18% [at 11.4 µM] (inactive) | 
CC(C)(C)n1nc(-c2ccc(Cl)cc2)c2c(N)ncnc21 | 5.37% (inactive) | 
O=C(O)/C(=C\c1ccccc1)Cc1ccccc1 | -3.61% [at 11.4 µM] (inactive) | 
Cc1ccc(-c2nnc(C)c(N3CC(C)OC(C)C3)n2)cc1 (stereo not drawn) | 1.15% (inactive) | 
Cc1noc(C)c1-c1nc(Nc2ccc(F)cc2)c2ccccc2n1 | -9.98% (inactive) | 
O=C(Oc1ccc(C(=S)N2CCOCC2)cc1Br)c1cc(Cl)ccc1Cl | -5.56% (inactive) | 
O=C(NCC1CCCO1)c1ccc(CS(=O)(=O)Cc2ccc(F)cc2)o1 (stereo not drawn) | -4.74% (inactive) | 
N[C@@H](C(=O)O)c1cc(O)ccc1Cl | 4.25% (inactive) | 
Nc1ncc(-c2ccccc2)n1CC1CCCO1 (stereo not drawn) |  | 3.55 µM (active)
C=CCn1cc(/C=N\NC(=O)c2cc3c(ccc4ccccc43)o2)c2ccccc21 | -19.7% (inactive) | 
Cc1cc(C)c2c(=O)[nH]c(SCC(=O)N(C)C)nc2n1 | 4.04% (inactive) | 
Cn1c(=O)c(-c2ccc(Cl)cc2)nc2cnc(N3CCOCC3)nc21 | 0.0181% (inactive) | 
CCNc1ncc2nc(-c3cn(C)c4ccccc34)c(=O)n(Cc3ccc(F)cc3)c2n1 | -8.85% (inactive) | 
COc1ccccc1CNc1cc(-c2ccoc2)ncn1 |  | 15.8 µM (active)
CC(C)NCCCOc1ccc(Cl)cc1Br |  | 0.178 µM (active)
CCc1cc2c(Sc3nc4ccccc4s3)ncnc2s1 | -1.72% (inactive) | 
CCCN(CCO)Cc1ccc(F)c(Br)c1 |  | 7.94 µM (active)
COc1cccc(-c2cncnc2NCCN2CCOCC2)c1 |  | 10 µM (active)
NN(CC(=O)O)CC(=O)O | -0.968% [at 11.4 µM] (inactive) | 
Nc1ncnc2c1ncn2C[C@@H](O)C(=O)O | 10.9% [at 11.4 µM] (inactive) | 
COc1cccc2cc(C(=O)CC3(O)C(=O)N(Cc4ccccc4)c4ccccc43)c(=O)oc12 (stereo not drawn) | -12.8% (inactive) | 
CCN(CC)CCCNC(=O)CC1Sc2ccccc2NC1=O (stereo not drawn) |  | 5.01 µM (active)
COc1ccc([N+](=O)[O-])cc1NC(=O)CC(C)c1ccccc1 (stereo not drawn) |  | 11.2 µM (active)
CC(=O)OC[C@@H]1O[C@@H](O/N=C2/C[C@@H](O)[C@@H](O)[C@@H]3[C@@H]4C(=O)N(Cc5ccc6c(c5)OCO6)C(=O)[C@H]4CC[C@@H]23)[C@H](OC(C)=O)[C@H](OC(C)=O)[C@@H]1OC(C)=O | -5.23% [at 11.4 µM] (inactive) | 
